Assay results published in PubChem BioAssay AID686971 (National Center for Advancing Translational Sciences (NCATS), 2013).
Out of some 360,000 compounds screened, about 7,500 (2.1%) were called active. Not shown: some 8% with an inconclusive outcome. For the sample, actives were picked, then their nearest neighbours and some compounds at random. A number with no mark means an inactive call. Calls come from the whole dose curve; as a rule, active = well fitted cell-killing curve with a large enough effect; inconclusive = small, poorly fitted or top-dose-only effect, or effect the other way, or another doubt; inactive = no such curve, though single readings can be large or run the other way.

Experiment: qHTS for induction of synthetic lethality in tumor cells producing 2HG: qHTS for the HT-1080-IDH1KD cell line;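 for activity, negative = toxicity: 0% = DMSO wells and -100% = cell-free medium wells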
Conditions: HT-1080 IDH1 knockdown viability, ATP luminescence, 48 h; series mostly up to 46.1 µM; activity, negative = toxicity: at the top concentration
In short: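 Luminescent ATP read-out (CellTiter-Glo, 10 min at room temperature) after 48 h compound exposure at 37 °C gave viability of IDH1-knockdown HT-1080 cells. Activity was normalised to DMSO and cell-free wells, then fitted as concentration-response curves.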
Potency is the fitted concentration of half-maximal effect.

Row | Structure (SMILES) | activity, negative = toxicity [%] | Potency
1 | COc1ccc(/C=N/Nc2ncnc3sc4c(c23)CCCC4)cc1O |  | 20.6 µM (active)
2 | CSc1ncc(Sc2ccccc2)c(C(=O)O)n1 | 12.7 | 
3 | Cc1nc2nc(CSc3nc4ccccc4s3)cc(=O)n2[nH]1 | -0.0889 | 
4 | CCOc1ccc(CCN2C(=O)C(=O)N([C@@H](CC(C)C)CN3CCC[C@H]3CN3C(=O)C(=O)NC[C@@H]3Cc3ccccc3)C[C@@H]2CC(C)C)cc1 | 5.05 | 
5 | O=C(CSc1nc2cccc(F)c2c(=O)n1-c1ccccc1)Nc1ccc2c(c1)CCC2 | 18.2 | 
6 | C[C@H]1NS(=O)(=O)c2cc(Cl)ccc2O[C@@H]1c1ccccc1 | 3.06 | 
7 | CCC(C(=O)OCC(=O)Nc1ccc(C(=O)Nc2ccc(OC)cc2)cc1)c1ccccc1 (stereo unspecified) |  | 25.9 µM (active)
8 | CSc1ccccc1C(=O)Nc1cccc(C(C)=O)c1 | -6.03 | 
9 | COc1ccc(OC)c(C(O)c2ncc(-c3cccc(C(F)(F)F)c3)[nH]2)c1 (stereo unspecified) | 7.34 | 
10 | Cc1[nH]c(=O)c(C(=O)/C=C/c2ccccc2)c2c1CCCC2 |  | 3.98 µM (active)
11 | O=S1(=O)CC(N2CCN(Cc3ccccc3F)CC2)CN1Cc1cn(Cc2cccc(C(F)(F)F)c2)nn1 (stereo unspecified) | -12.9 | 
12 | COc1ccc(C(=NN)c2ccc(OC)cc2)cc1 | 18.4 | 
13 | CCOCc1nnc(NC(=O)CSc2ccc(C)cc2)s1 | 13.4 | 
14 | CN1CCN(c2ccc3c(c2)OC[C@H](Cc2ccccc2)NS3(=O)=O)CC1 | 5.51 | 
15 | COc1ccc(-c2nnc(NC(=O)CS(=O)(=O)c3ccc(Cl)cc3)o2)c(OC)c1 | 9.75 | 
16 | CC(C)Nc1ncnc2c1ncn2[C@H]1CN(Cc2ccncc2)C[C@@H](CO)O1 | 8.01 | 
17 | COc1ccccc1OCCOc1ccc(/C=N/n2cnnc2)cc1 |  | 20.6 µM (active)
18 | CCOC(=O)[C@]12CCCC=C1N(CCC1=CCCCC1)C(=O)[C@H](CC(=O)N1CCSCC1)C2 | -6.14 | 
19 | S=C(NCCCc1ccccc1)Nc1ccc(Br)cc1 |  | 16.4 µM (active)
20 | Cc1cccc(C=CC(=O)c2ccc(Cl)cc2)c1 | -15.3 | 
21 | COc1cc(CNc2ncnc3c2ncn3[C@H]2CN(Cc3cccs3)C[C@@H](CO)O2)cc(OC)c1OC | -13.4 | 
22 | CN(Cc1c(F)cccc1Cl)C(=O)COC(=O)Cn1cnc2ccccc2c1=O | 4.82 | 
23 | CC(C)CC1C(=O)N(Cc2cn(CC3CCCCC3)nn2)CCS(=O)(=O)N1Cc1ccc(-c2ccc(Cl)cc2)cc1 (stereo unspecified) | -2.65 | 
24 | O=[N+]([O-])c1cccc(C=NN=Cc2ccccc2O)c1 | 7.79 | 
25 | O=C1CCC(=O)N1CCC(=O)N(C(=O)NC1CCCCC1)C1CCCCC1 | -1.14 | 
26 | Cc1cc(C)n(-c2nc(C(F)(F)F)nc3ccccc23)n1 | -13 | 

Row | Structure (SMILES) | activity, negative = toxicity [%] | Potency
27 | Cn1c(NCc2cccnc2)nc2cc(-c3ccc(F)cc3)sc2c1=O | 0.818 | 
28 | O=C(NC(Nc1nc2ccc([N+](=O)[O-])cc2s1)(C(F)(F)F)C(F)(F)F)c1ccccc1 |  | 5.17 µM (active)
29 | O=C(NCc1cccnc1)c1ccc2nc([C@@H]3O[C@H](CO)[C@H](O)[C@H](O)[C@H]3O)[nH]c2c1 | 15.5 | 
30 | CCOc1ccccc1CNS(=O)(=O)c1cc(-c2cc(C)no2)ccc1C | -19.8 | 
31 | CCc1nc2ccc(C(=O)N3CCC(O)(Cc4ccccc4)CC3)cn2c1N(C)C(=O)Cc1ccccc1 | 18.8 | 
32 | Cc1ccc(S(=O)(=O)C2(S(=O)(=O)c3ccc(C)cc3)CCCC2)cc1 |  | 11.6 µM (active)
33 | C=CCn1c2c(c3ccccc31)CCC2 | 9.84 | 
34 | CC(=O)Nc1ccc(CNc2nc(NCCN(C)C)nc3cc(-c4ccccc4)sc23)cc1 |  | 20.6 µM (active)
35 | CN1OC[C@@H]2CN[C@H](c3ccc(-c4ccccc4)cc3)C[C@@H]21 | -1.25 | 
36 | Cc1ccc(C)c(CN2CCC(CNC(=O)Nc3ccc(C)c(F)c3)CC2)c1 | -6.32 | 
37 | COc1cccc(NC(=O)c2nn(C34CC5CC(CC(C5)C3)C4)cc2[N+](=O)[O-])c1 | -1.16 | 
38 | CC(=O)Nc1ccc(S(=O)(=O)N(C)c2nc3ccccc3nc2Cl)cc1 | -10.3 | 
39 | COc1ccc(C(O)c2nc(-c3ccc(OC)nc3)cs2)cc1 (stereo unspecified) | 5.6 | 
40 | COC(=O)COc1cccc2c(=O)n(CC(=O)NCc3ccccc3)ccc12 |  | 2.31 µM (active)
41 | COCCCNC(=O)c1cccc2c(-c3ccc(O)c(OC)c3)coc12 | -17.3 | 
42 | Cc1cc(=O)oc2cc(OCCC[n+]3ccccc3)ccc12 | 7.77 | 
43 | C1=C(CCNc2ncnc3c2cnn3-c2ccccc2)CCCC1 | -4.48 | 
44 | COc1ccc([C@H]2N[C@]3(CCCN(Cc4ccco4)C3=O)[C@H]3C(=O)N(C)C(=O)[C@@H]23)cc1 | -1.26 | 
45 | CC[C@H]1CN2CCc3cc(OC)c(OC)cc3[C@@H]2C[C@@H]1C[C@H]1NCCc2cc(OC)c(OC)cc21 |  | 0.13 µM (active)
46 | CN(C)CCNC(=O)Nc1cccc(Cl)c1Cl | -6.77 | 
47 | CS(=O)(=O)Nc1ccc(C(=O)N2CCCC2)cc1 | 8.84 | 
48 | COc1ccc(-c2nc(-c3ccccc3)no2)c(OC)c1 |  | 14.1 µM (active)
49 | CC(=O)OCC(C)n1c(=O)c2ccccc2n1C(C)=O (stereo unspecified) | 12.7 | 
50 | CCOC(=O)C1(C)CCCN(C(=O)c2ccc(N(C)C)cc2)C1 (stereo unspecified) | 8.71 | 
51 | CC1(C(=O)Nc2cccnc2)Cc2c(-c3ccccc3)ccnc2O1 (stereo unspecified) | -0.19 | 
52 | COCCNC(=O)C1C(=O)Nc2ccccc2C(=O)N1c1ccc2c(c1)OCCO2 (stereo unspecified) | 21.6 | 

Row | Structure (SMILES) | activity, negative = toxicity [%] | Potency
53 | CCN1CCN(c2ccc([N+](=O)[O-])cc2C(=O)c2ccc(Cl)cc2)CC1 |  | 23.1 µM (active)
54 | COc1ccc(C(N)c2csc(NC(=O)Nc3cccc(C(F)(F)F)c3)n2)cc1 (stereo unspecified) |  | 18.4 µM (active)
55 | CC1=C(C(=O)N2CCOCC2)CC(CC(=O)NCC2CCCCC2)C(=O)N1Cc1ccc(F)cc1 (stereo unspecified) | -8.15 | 
56 | Cc1ccc2nc(-c3ccccn3)cc(C(=O)Nc3ccc4c(c3)OCO4)c2c1 | 21.7 | 
57 | CC1(C)CN(Cc2cccnc2)C(=O)[C@H]1CC(=O)Nc1ccc(Br)cc1 | 0.941 | 
58 | O=C(OC12CC3CC(CC(C3)C1)C2)c1ccc(NCc2cc(O)ccc2O)cc1 |  | 23.1 µM (active)
59 | Cc1ccc(S(=O)(=O)Nc2nc(N)n(-c3ccccc3)n2)cc1 | 20.1 | 
60 | Cc1ccc(C)c(S(=O)(=O)N2CCN(c3ncnc4sccc34)CC2)c1 |  | 4.61 µM (active)
61 | CC(=O)Nc1ccc(Nc2cc(C)nc(Nc3ccc(NC(C)=O)cc3)n2)cc1 | 1.27 | 
62 | CC(=O)Nc1ccc(S(=O)(=O)NNC(=O)CCc2ccccc2)cc1 | -5.47 | 
63 | O=C(NC1=CC(=O)c2ccccc2C1=O)c1ccccc1 |  | 7.31 µM (active)
64 | C/C(COc1ccccc1)=N\NC(=O)c1nnn(-c2nonc2N)c1-c1ccc(C)cc1 | -8.96 | 
65 | CNC(=O)C[C@H]1C(=O)N(Cc2ccccc2)C[C@@H]1CSC | 4.17 | 
66 | CCCCc1nc2ccc(F)cc2cc1C | 14 | 
67 | CCc1ccc(CNC(=O)C2CCN(c3nnc(C)c4c(C)n(-c5ccc(C)cc5)nc34)CC2)cc1 |  | 14.6 µM (active)
68 | CCOC(=O)[C@]12CCCC=C1N(Cc1ccc3c(c1)OCO3)C(=O)[C@H](CC(=O)N1CCN(C(=O)c3ccco3)CC1)C2 | 7.52 | 
69 | O=C(Nc1ccc2c(c1)OCCO2)c1ccoc1 | 3.83 | 
70 | Cc1cccc(CN2CCN(C3CN(Cc4cn(Cc5ccccc5F)nn4)S(=O)(=O)C3)CC2)c1 (stereo unspecified) | 2.12 | 
71 | O=C(Cc1ccc(Br)cc1)NCCc1ccccc1 | -2.12 | 
72 | CC(NC(=O)c1ccccc1F)c1cccc2ccccc12 (stereo unspecified) | -0.529 | 
73 | CC1(C)CCc2cc(S(=O)(=O)N3CCN(c4nc(-c5cccs5)nc5ccccc45)CC3)ccc2O1 | 5.15 | 
74 | Cc1cccc(C)c1-n1nnnc1C1(C)CCC(=O)N1CCOc1ccccc1 (stereo unspecified) | 3.21 | 
75 | Cc1cccc(S(=O)(=O)N(C)C[C@H]2OCc3cnnn3CCCC(=O)N([C@@H](C)CO)C[C@H]2C)c1 | 6.99 | 
76 | CCC(C)Sc1nc2c(c(=O)[nH]c(=O)n2C)n1CC(O)COc1cccc2ccccc12 (stereo unspecified) | -5.75 | 
77 | COc1ccc(C(=O)N2CCCCC2c2cc(C(=O)Nc3ccc(F)c(Cl)c3)no2)cc1 (stereo unspecified) | -2.02 | 
78 | COC(=O)[C@]12CCCCC=C1N(Cc1ccco1)C(=O)[C@H](CC(=O)NCCCCc1ccccc1)C2 | -14 | 

Row | Structure (SMILES) | activity, negative = toxicity [%] | Potency
79 | CCCCCCn1c(=O)n2n(c1=O)C[C@]1(OC(=O)NCc3ccc(OC)c(OC)c3)CN(S(=O)(=O)c3ccc(C)cc3)C[C@]1(O)C2 | -14.7 | 
80 | Cc1c(C(=O)N/N=C/c2ccccc2)[nH]c2c([N+](=O)[O-])cccc12 |  | 0.517 µM (active)
81 | CCOc1cc(/C=N/NC(=O)c2ccncc2)cc(Br)c1O | 2.86 | 
82 | Nc1nc(SCC(=O)NCCN2CCOCC2)nc2sc3c(c12)CCC3 | -0.575 | 
83 | CCCCCCN1CCN(C2CN(Cc3cn(CCCCCC)nn3)S(=O)(=O)C2)CC1 (stereo unspecified) | -24.1 | 
84 | COc1ccc(Nc2cc(C)nc(-n3nc(C)cc3C)n2)cc1 |  | 0.794 µM (active)
85 | C=CCN1CCN(c2ccncc2S(=O)(=O)N2CCN(C)CC2)CC1 | -2.02 | 
86 | Cc1c(/C=N/N2C(=O)C3C4C=CC(C4)C3C2=O)c2ccccc2n1C (stereo unspecified) | -0.0518 | 
87 | O=C(Nc1ccc(C(=O)N2CCOCC2)cc1)Nc1cccc(C(F)(F)F)c1 | -0.769 | 
88 | CCCCn1nnnc1C(c1ccccc1)N1CCN(c2ccccc2OC)CC1 (stereo unspecified) | 0.0985 | 
89 | COc1ccc(S(=O)(=O)NC(=O)C2(C)CCN2C(=O)COc2ccc(Cl)cc2)cc1 (stereo unspecified) | 0 | 
90 | Cn1cc(CN2CCC(C(O)CCc3ccccc3)CC2)c(-c2ccccc2F)n1 (stereo unspecified) | -16.8 | 
91 | COc1ccc(NC(=O)C(Br)C(C)C)cc1 (stereo unspecified) | -0.582 | 
92 | COc1ccc(-c2nn(-c3ccccc3)cc2CN2CCCO2)c(F)c1 | -0.913 | 
93 | COCCNC(=O)C1(C)CCCN(Cc2cccc(F)c2)C1 (stereo unspecified) | 9.99 | 
94 | COc1cccc(CN(C)C(=O)CC[C@H]2O[C@@H](n3cnc4c(NC(=O)c5ccccc5)ncnc43)[C@H](O)[C@@H]2O)c1 | 13.1 | 
95 | COC(=O)C1C(=O)c2c([nH]c(C(=O)OCCSC)c2C)CC1C (stereo unspecified) | 4.86 | 
96 | CC1(C(=O)NCc2ccc3c(c2)OCO3)CCN1C(=O)Cc1cccc2ccccc12 (stereo unspecified) | 2.6 | 
97 | COc1ccc(-n2cc(CN(C)Cc3n[nH]c(=O)[nH]3)c(-c3cccc(F)c3)n2)cc1 | -14 | 
98 | C[C@H]1CN([C@@H](C)CO)C(=O)CCCn2cc(nn2)CO[C@@H]1CN(C)S(=O)(=O)c1ccc(-c2ccccc2)cc1 | 3.42 | 
99 | Cc1cc(-c2ccc(C)c(S(=O)(=O)NCCCN(Cc3ccccc3)C(C)C)c2)on1 | -2.16 | 
100 | CC(C)c1nccn1S(=O)(=O)c1cc([N+](=O)[O-])ccc1Cl | 2.08 | 
101 | O=C1CCCC2=C1C(c1ccccc1)n1c(s/c(=C/c3cccc(F)c3)c1=O)=N2 (stereo unspecified) | 20.1 | 
